Assay results: the supplement of paper PMC12494721
Counter-ions that a name gives are not always drawn. Values without a mark were called inactive.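 The calls were made as follows: for the amine columns active = adjusted P below 0.05 in both replicates with a change the same way and a mean fold change under 0.8 or over 1.25; inactive = the rest.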

test system: Klebsiella aerogenes DSM 30053; test: fold change of Histamine concentration vs plate DMSO controls (fold change (ratio)); higher = more amine produced, active = hit call of the paper (significant change in both replicates, either direction); details: incubation time: 27 h, anaerobic, 37 °C
Outline: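 Anaerobic mGAM cultures of four gut bacterial strains were grown at 37 °C for 27 h in 80 µL wells, starting at OD 0.1 before 1:1 dilution. Compounds were at 20 µM final (sweeteners 50 µM). Whole cultures were extracted with cold acetonitrile/methanol containing 0.1% formic acid and centrifuged. Amines were quantified by LC–triple-quadrupole MS (dynamic MRM) against external calibration curves and drift-corrected within batch. Each value is the fold change versus plate DMSO controls, averaged over 2 biological replicates.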

In order of rising “fold change of Histamine concentration” value:
1. CC[C@H]1OC(=O)[C@H](C)[C@@H](O[C@H]2C[C@@](C)(OC)[C@@H](O)[C@H](C)O2)[C@H](C)[C@@H](O[C@@H]2O[C@H](C)C[C@H](N(C)C)[C@H]2O)[C@](C)(OC)C[C@@H](C)C(=O)[C@H](C)[C@@H](O)[C@]1(C)O [Clarithromycin] (20 µM)  0.636
2. CC(C)CN(C[C@@H](O)[C@H](Cc1ccccc1)NC(=O)O[C@H]1CCOC1)S(=O)(=O)c1ccc(N)cc1 [Amprenavir] (20 µM)  0.92
3. CN1CCCN=C1/C=C/c1cccc(O)c1 [Oxantel pamoate] (20 µM)  0.924
4. COc1ccc(-c2cc(=O)c3c(O)cc(O[C@@H]4O[C@H](CO[C@@H]5O[C@@H](C)[C@H](O)[C@@H](O)[C@H]5O)[C@@H](O)[C@H](O)[C@H]4O)cc3o2)cc1O [Diosmin] (20 µM)  0.924
5. Clc1ccc(COC(Cn2ccnc2)c2ccc(Cl)cc2Cl)c(Cl)c1 (centres undefined) [Miconazole] (20 µM)  0.926
6. CC[N+](CC)(CC(=O)Nc1c(C)cccc1C)Cc1ccccc1 [Denatonium benzoate] (20 µM)  0.934
7. Cc1nnc(NS(=O)(=O)c2ccc(N)cc2)s1 [Sulfamethizole] (20 µM)  0.935
8. CC1=C(/C=C/C(C)=C/C=C/C(C)=C/C(=O)O)C(C)(C)CCC1 [Retinoic acid] (20 µM)  0.947
9. COCCCOc1ccnc(C[S+]([O-])c2nc3ccccc3[nH]2)c1C (centres undefined) [Rabeprazole sodium salt] (20 µM)  0.965
10. O=C(O)CCC(=O)Nc1ccc(S(=O)(=O)Nc2nccs2)cc1 [Succinylsulfathiazole] (20 µM)  0.965
11. CCCCS(=O)(=O)N[C@@H](Cc1ccc(OCCCCC2CCNCC2)cc1)C(=O)O [Tirofiban hydrochloride] (20 µM)  0.975
12. CN(C)CCN(Cc1ccc(Cl)cc1)c1ccccn1 [Chloropyramine hydrochloride] (20 µM)  0.98
13. C1CCC(C(CC2CCCCN2)C2CCCCC2)CC1 (centres undefined) [Perhexiline maleate] (20 µM)  0.983
14. O=C1[C@H]2CCCC[C@H]2C(=O)N1CCCCN1CCN(c2nsc3ccccc23)CC1 [Perospirone hydrochloride] (20 µM)  0.986
15. CC(C)N1CCN(c2ccc(OCC3COC(Cn4cncn4)(c4ccc(Cl)cc4Cl)O3)cc2)CC1 (centres undefined) [Terconazole] (20 µM)  0.996
16. C[N+]1(C)CCC(OC(=O)C(O)(c2ccccc2)C2CCCC2)C1 (centres undefined) [Glycopyrrolate bromide] (20 µM)  1
17. COc1ccc(CC2c3cc(OC)c(OC)cc3CC[N+]2(C)CCC(=O)OCCCCCOC(=O)CC[N+]2(C)CCc3cc(OC)c(OC)cc3C2Cc2ccc(OC)c(OC)c2)cc1OC (centres undefined) [Atracurium besylate] (20 µM)  1.01
18. O=C(Cn1c(=O)sc2ccc(Cl)cc21)N1CCN(CCO)CC1 [Tiaramide Hydrochloride] (20 µM)  1.01
19. CCCC(=O)OCOC(=O)C1=C(C)NC(C)=C(C(=O)OC)C1c1cccc(Cl)c1Cl (centres undefined) [Clevidipine] (20 µM)  1.01
20. COC(=O)C1=C(C)NC(C)=C(C(=O)O[C@H]2CCN(Cc3ccccc3)C2)[C@H]1c1cccc([N+](=O)[O-])c1 [Barnidipine Hydrochloride] (20 µM)  1.01
21. CC(Cc1cccc(C(F)(F)F)c1)NCCOC(=O)c1ccccc1 (centres undefined) [Benfluorex] (20 µM)  1.02
22. C[C@@H](O[C@H]1OCCN(Cc2n[nH]c(=O)[nH]2)[C@H]1c1ccc(F)cc1)c1cc(C(F)(F)F)cc(C(F)(F)F)c1 [Aprepitant] (20 µM)  1.02
23. CCCCCCCCCCCCCCCCCCCCCC(=O)Nc1ccn([C@@H]2O[C@H](CO)[C@@H](O)[C@@H]2O)c(=O)n1 [Enocitabine] (20 µM)  1.03
24. CCN(CC)CCOC(=O)C1(c2ccc([N+](=O)[O-])cc2)CCCC1 [Nitrocaramiphen hydrochloride] (20 µM)  1.03
25. O=C(O)C[C@H](O)C[C@H](O)/C=C/c1c(C2CC2)nc2ccccc2c1-c1ccc(F)cc1 [Pitavastatin calcium] (20 µM)  1.03
26. Cc1cn[nH]c1 [Fomepizole] (20 µM)  1.03
27. COc1cc(/C=C/C(=O)N2CCN(CC(=O)N3CCCC3)CC2)cc(OC)c1OC [Cinepazide maleate] (20 µM)  1.03
28. CN(C)CCCN1c2ccccc2[S+]([O-])c2ccc(Cl)cc21 (centres undefined) [Chlorpromazine Sulfoxide] (20 µM)  1.04
29. CC(C(=O)O)c1ccc(N2Cc3ccccc3C2=O)cc1 (centres undefined) [Indoprofen] (20 µM)  1.04
30. COc1ccc2cc([C@H](C)C(=O)O)ccc2c1 [(S)-Naproxen] (20 µM)  1.04
31. CCC(=O)OCC(=O)[C@@]1(OC(=O)CC)[C@H](C)C[C@H]2[C@H]3[C@H]([C@@H](O)C[C@@]21C)[C@@]1(C)C=CC(=O)C=C1C[C@H]3Cl [Alclometasone dipropionate] (20 µM)  1.04
32. C#CCN(C)CCCOc1ccc(Cl)cc1Cl [Clorgyline hydrochloride] (20 µM)  1.04
33. S=c1[nH]cnc2nc[nH]c12 [Mercaptopurine] (20 µM)  1.05
34. CC[C@H](C)C(=O)O[C@H]1C[C@@H](C)C=C2C=C[C@H](C)[C@H](CC[C@@H]3C[C@@H](O)CC(=O)O3)[C@H]21 [Lovastatin] (20 µM)  1.05
35. COC(=O)[C@H](c1ccccc1Cl)N1CCc2sccc2C1 [Clopidogrel] (20 µM)  1.06
36. CN(C)CCC=C1c2ccccc2C=Cc2ccccc21 [Cyclobenzaprine hydrochloride] (20 µM)  1.06
37. COC(c1ccccc1)(c1ccccc1)[C@H](Oc1nc(C)cc(C)n1)C(=O)O [Ambrisentan] (20 µM)  1.07
38. CCCCNc1ccc(C(=O)OCCN(C)C)cc1 [Tetracaine hydrochloride] (20 µM)  1.08

With `CN(C)[C@@H]1C(=O)C(C(N)=O)=C(O)[C@@]2(O)C(=O)C3=C(O)c4c(O)ccc(Cl)c4[C@@H](O)[C@H]3C[C@@H]12` [Demeclocycline hydrochloride] (20 µM) the “fold change of Histamine concentration” value was 0.107 (active).
